Screens deposited in PubChem by Sanford-Burnham Center for Chemical Genomics.
CYP2C9 inh = inhibitors of human CYP2C9; P11712; CYP2C9 Supersomes, luciferin-H conversion, luminescence; inhibition, % at 5 µM; 96,000 compounds, 20% hits; AID 777;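 active means blocking of liver enzyme CYP2C9 beyond about 50% at 5 µM, limit read from the data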
CYP2C9 act = increases human cytochrome P450 2C9 activity | P11712 | recombinant CYP2C9, luciferin-H conversion, luminescence; stronger effect = higher value; factor 1 = untreated enzyme, 0 = blocked | activation factor at 5 µM | 96,000 compounds, 1.4% hits | AID 1024;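 active means activation factor of 2 or more for CYP2C9 at a 5 µM dose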;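 further: 0 = sulfaphenazole-blocked wells and 1 = vehicle-only wells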
CYP2C19 activ = activators of human cytochrome P450 2C19. P33261. recombinant CYP2C19, luciferin-H EGE luminescence; stronger effect = higher value; 0 = fully inhibited enzyme, 1 = untreated enzyme. activation factor at 5 µM. 96,000 tested, under 10 active. AID 1025;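 active means activation factor of at least 2 at 5 µM in the primary screen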;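 further: 0 = wells with 2.5 mM tranylcypromine and 1 = vehicle-only wells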
Target sequence (P33261 whole entry, looked up): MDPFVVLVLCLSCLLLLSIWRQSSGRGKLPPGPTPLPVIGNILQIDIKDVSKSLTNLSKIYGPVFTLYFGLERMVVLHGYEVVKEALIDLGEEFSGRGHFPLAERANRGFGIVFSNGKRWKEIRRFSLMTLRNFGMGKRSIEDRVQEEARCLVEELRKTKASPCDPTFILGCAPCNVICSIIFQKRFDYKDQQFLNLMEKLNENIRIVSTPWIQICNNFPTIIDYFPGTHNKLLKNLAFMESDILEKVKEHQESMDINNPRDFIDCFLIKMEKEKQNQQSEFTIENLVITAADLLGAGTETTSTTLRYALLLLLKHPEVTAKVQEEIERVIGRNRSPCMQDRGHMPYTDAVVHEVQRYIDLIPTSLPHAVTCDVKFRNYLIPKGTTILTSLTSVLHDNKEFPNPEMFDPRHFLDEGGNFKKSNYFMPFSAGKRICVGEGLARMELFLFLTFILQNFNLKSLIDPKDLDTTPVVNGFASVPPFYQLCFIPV
Pyk2 oligo antag = antagonists of human Pyk2 oligomerization. AID 1347419. Q293 cells, Pyk2 FERM NanoBiT luminescence; stronger effect = lower value. 99,000 compounds, 0.83% hits. z-score (the deposit names both 25 µM and 10 µM);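 active means Z-score of -3 or lower, scaled per plate to the spread of control and sample wells; inactive means z-score above -3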;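 further: negative z-score means lost luminescence so less FERM oligomerization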
CYP2C19 inhib = human CYP2C19 inhibition; 96,000 compounds, 21% hits; P33261; CYP2C19 Supersomes, luciferin-H EGE luminescence, 30 min; inhibition, % at 5 µM;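 active means CYP2C19 inhibition above a set limit at 5 µM in the primary screen, cut at about 50% in these data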;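 further: plate controls were negative control wells for no effect and 2.5 mM tranylcypromine positive control for full effect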
* = called active by the depositor. Rows were chosen to be rich in hits. Some 28% of all compounds tested hit in one or more screens of this group.

`COC(=O)CSc1nnc([C@H](CC(C)C)NC(=O)OC(C)(C)C)o1` gave CYP2C9 inh 6, CYP2C9 act 0.9, CYP2C19 activ 0.3, Pyk2 oligo antag -1 and CYP2C19 inhib 66*.
Screening O=C(CSc1nnc(-c2cccnc2)n1-c1ccc(F)cc1)NCc1ccc2c(c1)OCO2 returned Pyk2 oligo antag 1.6.
`Cc1cccc(N2C(=O)CC(N(C(=O)c3ccco3)c3cccc(C)c3)C2=O)c1` (stereo not drawn) gave Pyk2 oligo antag -0.72.
O=C(c1cccc(Cl)c1)N1CCN(C(=O)c2ccccc2F)CC1 was read as CYP2C9 inh 54*, CYP2C9 act 0.5, CYP2C19 activ 0.3, Pyk2 oligo antag 0.62 and CYP2C19 inhib 66*.
`O=C1Nc2ccccc2C(O)(C(=O)NC2CC2)N1c1ccc(Cl)c(Cl)c1` (stereo not drawn) gave CYP2C9 inh -4, CYP2C9 act 1, CYP2C19 activ 0.9, Pyk2 oligo antag 0.34 and CYP2C19 inhib 7.
For COC(=O)[C@@H](NC(=O)Nc1ccc(OC)cc1)C(C)C the results were CYP2C9 inh 19, CYP2C9 act 0.8, CYP2C19 activ 0.8, Pyk2 oligo antag 0.65 and CYP2C19 inhib 25.
Screening Cc1ccccc1Cn1cc(S(=O)(=O)CC(=O)Nc2nccs2)c2ccccc21 returned Pyk2 oligo antag -2.9.
`NC(=O)CSc1nc2ccccc2c(=O)n1Cc1ccco1` gave Pyk2 oligo antag -0.03.
COC(=O)C(C)Sc1nc2c(c(=O)[nH]c(=O)n2C)n1CCC(C)C (stereo not drawn) was read as Pyk2 oligo antag 0.7.
For Cc1ccc(NC(=O)CN(C)Cc2nc3ccccc3c(=O)[nH]2)c(Br)c1 the results were CYP2C9 inh 68*, CYP2C9 act 0.3, CYP2C19 activ 0.7, Pyk2 oligo antag -0.06 and CYP2C19 inhib 28.
`COc1nc(N/N=C/c2cc3c(cc2Br)OCO3)nc(N2CCOCC2)n1` gave CYP2C9 inh 77*, CYP2C9 act 0.2, CYP2C19 activ 0.7, Pyk2 oligo antag -2.6 and CYP2C19 inhib 35.
For Cc1nn(-c2ccccc2)c2sc(C(=O)OC3CCOC3=O)cc12 (stereo not drawn) the results were CYP2C9 inh 68*, CYP2C9 act 0.3, CYP2C19 activ 0.7, Pyk2 oligo antag -0.54 and CYP2C19 inhib 31.
Screening COc1ccccc1-n1nnnc1SCC(=O)NC1CCCC1 returned CYP2C9 inh -126, CYP2C9 act 2.3*, CYP2C19 activ 0.9, Pyk2 oligo antag -1.2 and CYP2C19 inhib 11.
Screening O=S(=O)(NCCSc1nnc(-c2ccco2)n1-c1ccccc1)c1ccccc1 returned CYP2C9 inh 83*, CYP2C9 act 0.2, CYP2C19 activ 0.2, Pyk2 oligo antag -1.4 and CYP2C19 inhib 76*.
Cc1ccc(-n2nnnc2SCC(=O)N2CC(=O)Nc3ccccc32)cc1 was read as CYP2C9 inh -48, CYP2C9 act 1.5, CYP2C19 activ 0.5, Pyk2 oligo antag -0.24 and CYP2C19 inhib 52*.
For Cn1nc(C(F)(F)F)c(/C=N/OC(=O)c2ccccc2Cl)c1SCc1ccc(Cl)cc1 the results were CYP2C9 inh 77*, CYP2C9 act 0.2, CYP2C19 activ 0.5, Pyk2 oligo antag -0.64 and CYP2C19 inhib 54*.
For CCOc1ccc(NS(=O)(=O)c2ccc(NS(=O)(=O)c3ccc(SC)cc3)cc2)cc1 the results were CYP2C9 inh 87*, CYP2C9 act 0.1, CYP2C19 activ 0.7, Pyk2 oligo antag -0.33 and CYP2C19 inhib 35.
Screening CCOC(=O)C1CCN(C(=O)COc2cc(C)c(Br)cc2C)CC1 returned CYP2C9 inh 48, CYP2C9 act 0.5, CYP2C19 activ 0.1, Pyk2 oligo antag -0.11 and CYP2C19 inhib 91*.
For O=C(CCS(=O)(=O)c1ccc(Br)cc1)N1CCN(c2ccccc2Cl)CC1 the results were CYP2C9 inh -2, CYP2C9 act 1, CYP2C19 activ 0.3, Pyk2 oligo antag 0.29 and CYP2C19 inhib 71*.
Screening NC(=O)COc1ccc(C2c3c(oc4ccccc4c3=O)C(=O)N2CC2CCCO2)cc1 (stereo not drawn) returned CYP2C9 inh -4, CYP2C9 act 1, CYP2C19 activ 1.2, Pyk2 oligo antag 0.86 and CYP2C19 inhib -18.
`O=C(O)c1cc(S(=O)(=O)Nc2ccc3c(c2)OCCO3)c(Cl)cc1Cl` gave CYP2C9 inh 51*, CYP2C9 act 0.5, CYP2C19 activ 0.9 and CYP2C19 inhib 15.
For Cc1ccc(C(=O)N2CCN(C(=O)CN3CCCC3)C2)cc1 the results were CYP2C9 inh 14, CYP2C9 act 0.9, CYP2C19 activ 0.8, Pyk2 oligo antag 1.4 and CYP2C19 inhib 16.
`CC(C)c1ccc(CN2CC(C(=O)O)CC2=O)cc1` (stereo not drawn) gave CYP2C9 inh 22, CYP2C9 act 0.8, CYP2C19 activ 0.9, Pyk2 oligo antag -0.13 and CYP2C19 inhib 6.
For Cc1nc2ccc(F)cc2cc1C(=O)NC(C)C the results were CYP2C9 inh -3, CYP2C9 act 1, CYP2C19 activ 0.9, Pyk2 oligo antag 2.2 and CYP2C19 inhib 12.
Screening Cc1ccc(N/C(CSC(N)=O)=N\S(=O)(=O)c2ccc(C)cc2)cc1 returned CYP2C9 inh -88, CYP2C9 act 1.9, CYP2C19 activ 0.8, Pyk2 oligo antag 0.06 and CYP2C19 inhib 17.
`COC(=O)C1=C(C)OC(N)=C(C#N)C1c1cc(C)sc1C` (stereo not drawn) gave CYP2C9 inh 28, CYP2C9 act 0.7, CYP2C19 activ 0.1, Pyk2 oligo antag -1.6 and CYP2C19 inhib 88*.
For Cc1nc2cc(N3CCCCC3)c(NC(=O)c3ccncc3)cc2c(=O)n1Cc1ccccc1 the results were CYP2C9 inh 81*, CYP2C9 act 0.2, CYP2C19 activ 0.6, Pyk2 oligo antag 0.12 and CYP2C19 inhib 36.
Screening CCC(C)[C@H](NC(=O)NCc1ccccc1Cl)C(=O)O (stereo partly drawn) returned CYP2C9 inh 29, CYP2C9 act 0.7, CYP2C19 activ 0.8, Pyk2 oligo antag 0.5 and CYP2C19 inhib 22.
CCCCC(=O)Nc1ccc2oc(-c3ccncc3)nc2c1 was read as CYP2C9 inh 63*, CYP2C9 act 0.4, CYP2C19 activ 0.4, Pyk2 oligo antag -0.22 and CYP2C19 inhib 58*.
`Cc1cc(N/C=C/C(=O)c2ccc(Br)cc2)no1` gave Pyk2 oligo antag 0.09.
Screening c1nc(NCCN2CCOCC2)c2c3c(sc2n1)CCCCC3 returned CYP2C9 inh 44, CYP2C9 act 0.6, CYP2C19 activ 0.5, Pyk2 oligo antag -0.2 and CYP2C19 inhib 47.
For CC(C)CC(=O)N1CCN(S(=O)(=O)c2ccc3ccccc3c2)CC1 the results were CYP2C9 inh -92, CYP2C9 act 1.9, CYP2C19 activ 0, Pyk2 oligo antag -0.55 and CYP2C19 inhib 96*.
